The text below walks through data of PubChem BioAssay (NCATS).

Each structure is given as a SMILES string. Values without a mark were called inactive. Records with an inconclusive call do not appear. Calls of active or inactive are those of the source. Unless noted, calls follow the shape of the dose curve; as a rule, active = well fitted curve in the direction sought with a large enough effect; inconclusive = small, poorly fitted or top-dose-only effect, or another doubt; inactive = no such curve, though single readings can be large; an effect the other way counts as inactive or inconclusive. Where only a bound is given, the exact number is not on record here.

Experiment [1] can be described thus: Cell Viability - N2a (AID 540). Also: nearly all actives have a fitted effect of over 45% in size. Also: potency is read from the fitted curve at half-maximal effect.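 As to activity change, negative = cytotoxicity: plate controls were DMSO alone for no effect and tamoxifen control for full effect.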 To be noted: N2a mouse neuroblastoma cell viability; activity change, negative = cytotoxicity: at 92.2 µM (top of the series). The method in brief:
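Mouse neuroblastoma N2a cells, 1500/well, exposed to compounds 40 h at 37 °C in complete medium. Viability measured as cellular ATP by CellTiter-Glo luminescence; AC50 from Hill fits of concentration-response.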

A short description of experiment [2]: Cell Viability - NIH 3T3 (AID 541). Also: nearly all actives have a fitted effect of over 25% in size. Also: potency is read from the fitted curve at half-maximal effect.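 As to activity change, negative = cytotoxicity: plate controls were DMSO alone for no effect and tamoxifen positive control for full effect.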 The procedure, abridged: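 Mouse NIH 3T3 fibroblasts, 1000 cells/well, rested 5 hr at 37 °C, then exposed to compound for 40 hr at 37 °C in complete medium. Viability read as intracellular ATP by CellTiter-Glo luminescence; AC50 from Hill-equation fits of concentration-response data.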
A short description of experiment [3]: Cell Viability - HUV-EC-C (AID 542). Also: nearly all actives have a fitted effect of over 35% in size. Also: potency is read from the fitted curve at half-maximal effect. As to activity change, negative = cytotoxicity: % is scaled to controls: 0 for no effect and ±100 for the full control effect. The method in brief:
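HUV-EC-C human vascular endothelial cells, 1000/well, exposed to compound for 40 hr at 37 °C in complete medium. Intracellular ATP was read by CellTiter-Glo luminescence. AC50 came from Hill-equation fits of concentration-response data.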

Experiment [4] is described as follows: Cell Viability - H-4-II-E (AID 543). Also: nearly all actives have a fitted effect of over 35% in size. Also: potency is read from the fitted curve at half-maximal effect. The method in brief: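 Rat hepatoma H-4-II-E cells, 1500 per well, treated 40 h at 37 °C in complete medium. Cellular ATP read by CellTiter-Glo luminescence; AC50 from Hill fits of concentration-response.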
Experiment [5] can be described thus: Cell Viability - SH-SY5Y (AID 544). Also: nearly all actives have a fitted effect of over 55% in size. Also: potency is read from the fitted curve at half-maximal effect. The method in brief: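 SH-SY5Y human neuroblastoma cells (1500/well) incubated 5 h, then compound-treated 40 h at 37 °C in complete medium. Viability read as intracellular ATP by CellTiter-Glo luminescence after 20 min; AC50 from Hill-equation fits of qHTS concentration-response.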
A short description of experiment [6]: Cell Viability - Renal Proximal Tubule (AID 545). Also: nearly all actives have a fitted effect of over 40% in size. Also: potency is read from the fitted curve at half-maximal effect.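 As to activity change, negative = cytotoxicity: 0% = DMSO only and -100% = 100 µM tamoxifen.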 The procedure, abridged: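 Viability taken as intracellular ATP (CellTiter-Glo luminescence) after 40 hr, 37 °C compound treatment of primary proximal tubule cells from rat kidney, 1000 cells/well; Hill-equation fits of qHTS concentration-response data gave AC50.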
Experiment [7] in a line: Cell Viability - Mesenchymal (AID 546).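 Also: cells exposed to compound for 40 hours before reading.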 Also: potency is read from the fitted curve at half-maximal effect.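 As to activity change, negative = cytotoxicity: 0% = DMSO only and -100% = 100 µM tamoxifen.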 The procedure, abridged:
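AC50 values reflect the drop in intracellular ATP in a human kidney mesenchymal line derived from normal glomeruli. Treatment lasts 40 hr at 37 °C in complete medium, and the signal comes from CellTiter-Glo luminescence.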

A short description of experiment [8]: Cellular Toxicity (caspase-3) HepG2 (AID 654).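 Also: cells exposed to compound for 16 hours before reading; 0% = DMSO alone and 100% = caspase signal from 100 µM tamoxifen.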 The procedure, abridged:
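HepG2 cells (1500/well) were treated 16 h at 37 °C in complete medium, then caspase 3/7 activity was read by Caspase-Glo luminescence. Data were normalized to DMSO and 100 uM tamoxifen; AC50 came from Hill-equation fits of qHTS concentration-response.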

Experiment [9] is described as follows: Cellular Toxicity (caspase-3) HUV-EC-C (AID 656).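 Also: 0% = DMSO basal and 100% = 100 µM tamoxifen.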 The method in brief: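 Luminescent Caspase-Glo 3/7 readout after 16 h, 37 °C compound exposure of HUV-EC-C endothelial cells, 1000 per well, complete medium. AC50 derived by Hill fitting, with DMSO as baseline and 100 uM tamoxifen as full activation.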
Experiment [10] can be described thus: Cellular Toxicity (caspase-3) SHSY5Y (AID 657). The method in brief:
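Luminescent Caspase-Glo 3/7 read-out, 1 hr room temperature, follows 16 hours of compound treatment of SH-SY5Y cells at 37 °C. Normalization: DMSO basal, 10 uM staurosporine as 100%; AC50 values from Hill-equation concentration-response fits.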

Experiment [11] is described as follows: Cellular Toxicity (caspase-3) BJ (AID 658).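 Also: 0% = DMSO basal and 100% = 10 µM staurosporine.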 The method in brief: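 Readout: Caspase-Glo 3/7 luminescence increase in BJ cells after 16 hr treatment at 37 °C. Staurosporine and tamoxifen served as positive controls; AC50 values came from Hill modelling of data normalized to DMSO and 10 uM staurosporine.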
Experiment [12] in a line: Cellular Toxicity (caspase-3) MRC-5 (AID 659).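 Also: 0% = DMSO basal and 100% = 10 µM staurosporine.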 The method in brief: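 Concentration-dependent caspase 3/7 activation is measured in human normal lung fibroblasts (MRC-5) following 16-hour treatment. AC50 values come from standard Hill-equation modeling of luminescence normalized to DMSO and 10 uM staurosporine.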
Experiment [13] in a line: Cellular Toxicity (caspase-3) Mesangial (AID 660).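 Also: cells exposed to compound for 16 h before the caspase read.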 The method in brief:
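Human renal glomerular mesangial cells, 1000/well, 5 h at 37 C before 16 h compound treatment. Caspase-Glo 3/7 luminescence after 20 min; normalized to DMSO and 100 uM tamoxifen, AC50 from Hill fit.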

Experiment [14] is described as follows: Cellular Toxicity (caspase-3) SK-N-SH (AID 661).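 Also: 0% = DMSO basal and 100% = 10 µM staurosporine.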 The method in brief: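 Human SK-N-SH neuroblastoma cells, 1500/well, were exposed to compounds for 16 hours at 37 °C. Caspase-Glo 3/7 luminescence was normalized to DMSO (basal) and 10 uM staurosporine (100%), and AC50 came from a Hill fit.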
The nature of experiment [15]: Cellular Toxicity (caspase-3) H-4-II-E (AID 663).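 Also: cells exposed to compound for 16 hr before readout; 0% = DMSO basal and 100% = 100 µM tamoxifen.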 The procedure, abridged: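 Apoptosis induction is scored as increased luminescence from caspase 3/7 substrate cleavage in rat hepatoma H-4-II-E cells exposed to compound for 16 hr. Activity is scaled between DMSO and 100 uM tamoxifen.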
The target in experiment [16] is Glucocorticoid receptor (Homo sapiens) (UniProt P04150). The experiment can be described thus: GR-GFP Redistribution (AID 450;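 active = compounds whose dose series gives a full or clear partial fitted curve of increased nuclear translocation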; also: potency is read from the fitted curve at half-maximal effect). To be noted: U2OS GR-GFP nuclear translocation, laser cytometry, 2 h.
Chain of Glucocorticoid receptor (Homo sapiens) (P04150 whole entry, looked up): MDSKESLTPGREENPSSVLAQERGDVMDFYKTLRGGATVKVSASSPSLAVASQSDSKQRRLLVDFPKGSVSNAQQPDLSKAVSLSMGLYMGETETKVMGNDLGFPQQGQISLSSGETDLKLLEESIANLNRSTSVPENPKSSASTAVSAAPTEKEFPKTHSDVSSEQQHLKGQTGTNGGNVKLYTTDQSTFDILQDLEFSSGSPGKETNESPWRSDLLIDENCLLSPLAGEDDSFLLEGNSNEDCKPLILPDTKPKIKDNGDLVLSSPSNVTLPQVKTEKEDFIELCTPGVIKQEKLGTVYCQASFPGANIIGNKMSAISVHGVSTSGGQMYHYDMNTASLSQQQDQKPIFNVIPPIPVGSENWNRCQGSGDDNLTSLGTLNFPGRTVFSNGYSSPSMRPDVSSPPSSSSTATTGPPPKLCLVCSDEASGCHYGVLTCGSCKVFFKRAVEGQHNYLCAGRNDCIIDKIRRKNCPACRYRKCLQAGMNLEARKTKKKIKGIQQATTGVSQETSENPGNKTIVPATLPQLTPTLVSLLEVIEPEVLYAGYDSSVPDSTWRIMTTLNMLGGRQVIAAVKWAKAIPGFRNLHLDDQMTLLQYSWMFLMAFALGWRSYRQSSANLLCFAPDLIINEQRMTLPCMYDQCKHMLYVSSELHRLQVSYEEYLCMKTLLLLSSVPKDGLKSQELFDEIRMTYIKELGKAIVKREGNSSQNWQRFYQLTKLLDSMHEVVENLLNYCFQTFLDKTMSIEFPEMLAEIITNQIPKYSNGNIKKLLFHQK
Experiment [17] has the same target. In words: GR-EFC Redistribution (AID 451; calls by dose curve; also: potency is read from the fitted curve at half-maximal effect). The settings on record: CHO-K1 GR-EFC translocation, beta-gal luminescence, 2 h. The method in brief:
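Translocation of GR-ED fusion to nuclear EA restores b-gal, read by luminescence after 1 h room-temperature detection. Engineered CHO-K1 biosensor cells, 1,000/well, exposed 2 h at 37 C to titrations up to 46 uM final.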

The target in experiment [18] is 3',5'-cyclic-AMP phosphodiesterase 4B (Homo sapiens) (UniProt Q07343). The experiment can be described thus: qHTS Assay for Inhibitors of PDE-IV (AID 607; active = well fitted activation curve with a large enough effect in the main read-out, with a control signal flat, not every such curve was filed as active; also: % of control where 0% means no effect). The procedure, abridged: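 HEK293 ACTOne cells with CNG channel (1000/well), endogenous PDE4; membrane potential dye, compounds up to 22.9 uM final. Fluorescence Ex 535/Em 590; RO 20-1724 (100 uM final) as reference.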
Chain of 3',5'-cyclic-AMP phosphodiesterase 4B (Homo sapiens) (Q07343 whole entry, looked up): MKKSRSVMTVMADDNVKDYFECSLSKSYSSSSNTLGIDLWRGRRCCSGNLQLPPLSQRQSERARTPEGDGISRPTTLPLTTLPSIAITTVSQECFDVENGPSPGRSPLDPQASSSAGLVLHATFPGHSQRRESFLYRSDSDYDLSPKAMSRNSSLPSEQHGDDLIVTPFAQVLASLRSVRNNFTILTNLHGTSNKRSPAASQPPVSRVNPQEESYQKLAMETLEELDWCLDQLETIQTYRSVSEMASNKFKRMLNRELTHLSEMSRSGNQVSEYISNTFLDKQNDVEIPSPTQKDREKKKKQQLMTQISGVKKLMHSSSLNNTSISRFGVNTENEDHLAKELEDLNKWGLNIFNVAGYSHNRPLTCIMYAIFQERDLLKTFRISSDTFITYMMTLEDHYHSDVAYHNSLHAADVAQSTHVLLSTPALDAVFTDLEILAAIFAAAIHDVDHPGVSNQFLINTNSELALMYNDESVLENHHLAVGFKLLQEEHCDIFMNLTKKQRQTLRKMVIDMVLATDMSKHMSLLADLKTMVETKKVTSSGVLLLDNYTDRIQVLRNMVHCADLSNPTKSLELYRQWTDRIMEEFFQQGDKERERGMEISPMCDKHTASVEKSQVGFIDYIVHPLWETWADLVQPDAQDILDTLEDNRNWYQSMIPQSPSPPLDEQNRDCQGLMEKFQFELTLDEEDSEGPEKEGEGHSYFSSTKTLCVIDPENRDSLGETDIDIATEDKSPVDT
For orientation: In qHTS, concentration-response curves come from the screen itself.

Experiment [19] in a line: Cellular Toxicity (caspase-3) Jurkat (AID 655).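 Also: cells exposed to compound for 16 h at 37 °C before reading.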 The method in brief:
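Luminescent Caspase-Glo 3/7 read-out (20 min, room temperature) after 16 h compound treatment at 37 C of 5000 Jurkat cells per well. AC50 derived by Hill-equation fitting, scaled between DMSO basal and 100 uM tamoxifen stimulation.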

The target in experiment [20] is Mitogen-activated protein kinase 10 (Mus musculus) (UniProt Q61831). In words: JNK3 AlphaScreen Assay (AID 530; active = well fitted curve in either direction with a large enough effect, not every such curve was filed as active;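 also: kinase came from lysate of stimulated human HepG2 cells; signal reports phosphorylation of biotinylated GST-cJun 1-79 at Ser73 with 10 µM ATP; % is scaled to controls: 0 for no effect and ±100 for the full control effect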). The method in brief:
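Compound titrations were preincubated 15 minutes at room temperature with substrate, antibody and pre-activated JNK3-containing HepG2 lysate. Reactions were started with 10 uM ATP and stopped with EDTA-containing bead buffer for AlphaScreen detection.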
(Bead proximity is the source of the signal in Alpha formats.)

For `CC(=O)[O][Hg][c]1ccccc1`, the Potency in experiment [1] is 10 µM (active); in [2] it was 0.0631 µM (active); in experiment [3], 1.26 µM (active); in [4] it was 2 µM (active); in experiment [5] it was 0.126 µM (active); in experiment [6], 0.631 µM (active). The Potency in [7] was 2 µM (active). Further, the outcome in [8], in [9], in experiment [10], in experiment [11], in experiment [12] and in [13] was inactive. Also, the outcome in [14] and in experiment [15] was inactive.
Consider `Clc1cnc(Oc2ccc(Oc3ncc(Cl)cc3Cl)cc2)c(Cl)c1`, for which the Potency in experiment [16] and in [17] was > 46 µM in each case. Also, the Potency result in experiment [18] was “inactive”.
Regarding `C[C@]12N[C@H](Cc3ccccc31)c1ccccc12`, the Potency entry in [18] was “inactive”.
`CCCCOC(=O)c1ccccc1C(=O)OCc1ccccc1`: in [1], the activity change, negative = cytotoxicity is -9.01%. For the same molecule, the Potency result in [2], in experiment [3], in experiment [4], in [5], in experiment [6] and in experiment [7] was “inactive” throughout. In addition, the result in [8], in [19], in experiment [9], in [10], in [11] and in experiment [12] was inactive. The molecule was classed as inactive in experiment [13], in experiment [14] and in [15].
For the molecule `COc1ccc2c(c[n+](C)c3c4cc5c(cc4ccc23)OCO5)c1OC`, the Potency in [17] was > 46 µM. Moreover, in experiment [20], the molecule was classed as inactive. Further, the Potency result in [18] is “inactive”.
With `CCCN1CCO[C@@H]2c3cc(O)ccc3OC[C@@H]21`, the Potency in experiment [17] was > 46 µM. In addition, the call in experiment [20] was inactive. Also, the Potency entry in experiment [18] is “inactive”.
For `CCOCCOC(C)=O`, the activity change, negative = cytotoxicity in [1] is -15.1%. Besides, the Potency result in [2], in experiment [3], in experiment [4], in experiment [5], in experiment [6] and in experiment [7] was “inactive” throughout. Besides, the molecule was classed as inactive in experiment [8], in experiment [19], in experiment [9], in experiment [10], in experiment [11] and in experiment [12]. Moreover, the molecule was classed as inactive in experiment [13], in experiment [14] and in [15].
On to `CN(C)[C@@H]1C(=O)C(C(N)=O)=C(O)[C@@]2(O)C(=O)C3=C(O)c4c(O)cccc4[C@@](C)(O)[C@H]3[C@H](O)[C@@H]12`, for which the activity change, negative = cytotoxicity in experiment [1] was 0.531%. Also, the Potency result in [2], in [3], in [4], in [5], in experiment [6] and in experiment [7] was “inactive” in each case. Besides, the result in [8], in experiment [19], in experiment [9], in experiment [10], in [11] and in experiment [12] was inactive. Further, the molecule was called inactive in experiment [13], in [14] and in experiment [15].
On to `O=[N+]([O-])c1c(Cl)c(Cl)cc(Cl)c1Cl`, for which the molecule was classed as inactive in [20], in experiment [8], in [19], in experiment [9], in experiment [10] and in [11]. Besides, the molecule was classed as inactive in experiment [12], in experiment [13], in [14] and in experiment [15]. Further, in experiment [1], the activity change, negative = cytotoxicity was 3.06%. Moreover, the Potency result in [3], in experiment [4], in [5], in experiment [6] and in experiment [7] was “inactive” in each case.
For the molecule `CC(C)(O)C(=O)Nc1ccc([N+](=O)[O-])c(C(F)(F)F)c1`, the activity change, negative = cytotoxicity in experiment [1] was -95.6% (active). Besides, the Potency result in [3], in experiment [5], in [6] and in experiment [7] was “inactive” in each case. The outcome in [8], in experiment [19], in [9], in experiment [10], in [11] and in experiment [12] was inactive. The outcome in experiment [13], in experiment [14] and in experiment [15] was inactive.
